Compounds with a hit are over-represented: about 1.8% of the library has one in this group of screens.
GRP78 ERSR act: qHTS for Inducers of the Endoplasmic Reticulum Stress Response (ERSR) in Human Glioma: qHTS; U87-MG GRP78 promoter luciferase reporter, 16 h; Potency, µM, for inactives: at the highest dose activation, hits mostly activators; actives 0.02% (n = 420,000); AID 602332, 2012; also: potency is read from the fitted curve at half-maximal effect; series mostly up to about 76 µM; % of control where 0% means no effect; nearly all actives have a fitted effect of over 35% in size
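Stably transfected U87-MG glioma cells carrying a GRP78-based luciferase sensor; 16 h compound incubation. Luminescence end-point read 10 min after Bright-Glo addition at room temperature.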
MBNL1 CUG block: qHTS Assay for Inhibitors of MBNL1-poly(CUG) RNA binding; actives 0.036% (n = 280,000); Potency, µM (highest dose often 57.5 µM), for the others: top-dose activity change, negative = inhibition, most hits filed as inhibitors; TR-FRET MBNL1-His/biotin-(CUG)12 binding, 665/545 ratio; Muscleblind-like protein 1 (Homo sapiens), Q9NR56; AID 2675, 2010; active = well fitted inhibition curve with a large enough effect in the signal ratio, with a control signal flat, not every such curve was filed as active; inconclusive = small, poorly fitted or top-dose-only effect, or effect the other way, or a change in a side signal; inactive = no such curve, though single readings can be large or run the other way; the % refers to the signal ratio; also: potency is read from the fitted curve at half-maximal effect; % is scaled to controls: 0 for no effect and ±100 for the full control effect
Target sequence (Q9NR56 whole entry, looked up): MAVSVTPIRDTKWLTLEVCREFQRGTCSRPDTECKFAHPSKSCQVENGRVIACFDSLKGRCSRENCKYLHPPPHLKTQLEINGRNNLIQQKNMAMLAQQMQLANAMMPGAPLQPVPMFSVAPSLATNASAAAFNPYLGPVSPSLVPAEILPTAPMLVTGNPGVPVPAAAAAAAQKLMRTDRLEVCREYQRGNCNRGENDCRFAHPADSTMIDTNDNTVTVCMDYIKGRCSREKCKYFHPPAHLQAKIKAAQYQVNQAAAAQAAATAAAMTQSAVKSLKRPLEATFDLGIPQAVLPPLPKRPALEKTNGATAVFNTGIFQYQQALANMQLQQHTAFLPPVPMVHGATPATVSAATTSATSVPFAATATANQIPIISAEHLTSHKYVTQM
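His-tagged MBNL1 binding to biotinylated (CUG)12 RNA was measured by TR-FRET using terbium anti-His antibody (0.055 ng/ul final) and streptavidin-XL665 (5 nM final). Compounds were titrated 92 nM to 58 uM; 60 min at room temperature.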
Mito fusion yeast: qHTS Assay for Small Molecule Inhibitors of Mitochondrial Division or Activators of Mitochondrial Fusion | actives 0.23% (n = 320,000) | S. cerevisiae fusion-defective mutant growth rescue, CellTiterGlo 48 h | Potency, µM (series often up to 46.1 µM), inactives show at the highest dose growth rescue (activation), actives largely listed as activators; also: potency is read from the fitted curve at half-maximal effect; % of control where 0% means no effect; nearly all actives have a fitted effect of over 45% in size
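Yeast fusion mutant, YPEG (non-fermentable carbon), compound, 48 h at 37C non-permissive; CellTiterGlo added, 10 min RT, luminescence read. Rescued growth = division inhibition.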
A-T KAP1 phos: qHTS Assay for Identifying a Potential Treatment of Ataxia-Telangiectasia; F2112 A-T fibroblasts, KAP-1 phosphorylation AlphaLISA; neocarzinostatin DNA damage 30 min before lysis; Potency, µM (titrated, usually from 57.5 µM), for the others: at the top dose activation, most hits filed as activators; actives 0.19% (n = 320,000); also: potency is read from the fitted curve at half-maximal effect; % of control where 0% means no effect; nearly all actives have a fitted effect of over 45% in size
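hTERT-immortalized A-T patient fibroblasts (F2112), 500 cells/well in OPTI-MEM, 1% FBS, got compounds for 60 min, then NCS for 30 min at 37C. Lysates were then assayed for phospho-KAP-1 by AlphaLISA (anti-pKAP1 donor, anti-KAP1 acceptor beads), 6 hr at 25C.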
TCR act: Activators of T cell receptors: qHTS campaign; primary human leukocytes, anti-CD3, IL-2 HTRF, 48 h; 330,000 tested, under 10 active; Potency, µM (titrated, usually from 9.22 µM), for inactives: top-dose activation of IL-2 secretion, hits mostly activators; also: % of control where 0% means no effect
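Primary human leukocytes incubated 48 hr with anti-CD3 beads plus compound, without co-stimulation. Secreted IL-2 measured by HTRF (europium cryptate/d2 anti-IL-2 pair, 320 nm excitation, 665 nm emission).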
ClpP mod: qHTS Assay for Activators of ClpP; purified B. subtilis ClpP, FRET peptide cleavage, 20 min; Potency, µM (series often up to 57.5 µM), inactives show at the top dose activity change, negative = active; actives 1.9% (n = 340,000); AID 651965, 2013; active = well fitted falling curve with a large enough effect; inconclusive = small, poorly fitted or top-dose-only effect; inactive = no such curve, though single readings can be large or run the other way; also: potency is read from the fitted curve at half-maximal effect; the source files actives as falling curves though it sought activators and does not explain the sign; nearly all actives have a fitted effect of over 65% in size
Target sequence (P80244 whole entry, looked up): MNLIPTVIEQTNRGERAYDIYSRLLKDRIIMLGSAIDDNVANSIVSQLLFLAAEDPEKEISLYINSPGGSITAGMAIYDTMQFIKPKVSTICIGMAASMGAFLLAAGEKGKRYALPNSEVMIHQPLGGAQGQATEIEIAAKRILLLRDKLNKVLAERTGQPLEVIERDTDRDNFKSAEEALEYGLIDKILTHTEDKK
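Purified B. subtilis ClpP, 10 microg/mL final in Tris/HCl pH8 with KCl, BSA, glycerol and Tween-20, cleaved an Abz/nitrotyrosine-quenched decapeptide. Fluorescence (ex 320, em 430) was read at 0 and 20 min at room temperature. Delta was normalized to 5.8 microM ADEP and DMSO/no-enzyme controls.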
Active calls of the source: *; ? = inconclusive; . = no result given; ! = not active in a repeat; [ ] = remark or other dose. Unless noted, calls follow the shape of the dose curve; as a rule, active = well fitted curve in the direction sought with a large enough effect; inconclusive = small, poorly fitted or top-dose-only effect, or another doubt; inactive = no such curve, though single readings can be large; an effect the other way counts as inactive or inconclusive.

SMILES | GRP78 ERSR act | MBNL1 CUG block | Mito fusion yeast | A-T KAP1 phos | TCR act | ClpP mod
COCCNC(=O)c1c(N)n(Cc2ccco2)c2nc3ccccc3nc12 | -2% | ? | 3% | ? | -2% | ?
COc1cc2c(cc1O)CC[C@@H]1[C@@H]2CC[C@]2(C)[C@@H](O)CC[C@@H]12 | -3% | 2% | 21µM*! | . | -11% | 1%
CC(C)CCNC(=O)c1c(N)n(CC2CCCO2)c2nc3ccccc3nc12 (stereo unspecified) | -3% | 0% | 20% | 7% | -4% | ?
CN(C)C(=O)Oc1ccc2c(c1)O/C(=C\c1ccc(Cl)cc1)C2=O | 2% | 3% | 4% | -31% | 3% | -7%
CC(=O)[C@@H]1CC[C@H]2[C@@H]3CC[C@@H]4CC(=O)CC[C@]4(C)[C@H]3CC[C@]12C | -3% | . | . | . | . | .
Clc1ccc([C@H](Cn2ccnc2)OCc2csc3c(Cl)cccc23)c(Cl)c1 | -1% | . | . | . | . | .
CCCn1c(C)c(C(=O)c2ccc3ccccc3c2)c2ccccc21 | 1% | . | 13µM* | . | . | .
CC(=O)N1CC(O)CC1C(=O)O (stereo unspecified) | -4% | . | . | . | . | .
CCC(C)NC(=O)c1c(N)n(CC2CCCO2)c2nc3ccccc3nc12 (stereo unspecified) | -8% | ? | 16% | 20% | 2% | 35µM*
CCCCn1c(N)c(C(=O)NCCN2CCOCC2)c2nc3ccccc3nc21 | -5% | ? | 3% | 18% | -2% | 11µM*
COC[C@H]1OC(=O)c2coc3c2[C@@]1(C)C1=C(C3=O)[C@H]2CCC(=O)[C@@]2(C)C[C@H]1OC(C)=O | -11% | . | . | . | . | .
Nc1c(C(=O)NCCc2ccccc2)c2nc3ccccc3nc2n1CCN1CCOCC1 | 2% | 7% | 17% | 32% | -3% | ?
COCCNC(=O)c1c(NC(=O)c2ccco2)n(Cc2ccccc2)c2nc3ccccc3nc12 | -4% | 9% | 11% | 12% | -6% | 25µM*
CCCCn1c(NC(=O)c2ccc(Br)o2)c(C(=O)OCC)c2nc3ccccc3nc21 | 2% | -8%[11.5 µM] | 8.9µM* | 9% | -3% | .
CC(N)C(=O)c1ccccc1 (stereo unspecified) | -3% | . | . | . | . | .
CCON=C(CC)C1=C(O)CC(c2c(C)cc(C)cc2C)CC1=O (stereo unspecified) | -3% | . | . | . | . | .
O=[N+]([O-])c1ccc(-c2[se]c3ccccc3c2I)cc1 | -1% | . | . | . | . | .
Cc1cccc(N2CCc3c2nc2ccccc2c3N)c1 | 2% | ? | 7% | 15% | -6% | 25µM*!
Clc1ccc(C(Cn2ccnc2)OCc2csc3c(Cl)cccc23)c(Cl)c1 (stereo unspecified) | -1% | . | 3.5µM* | -3% | -3% | 0%
CC1=NN(c2ccccc2)C(=O)/C1=C/c1c(O)[nH]c(=O)[nH]c1=O | -3% | 6% | 3% | 2% | -1% | .
CCOC(=O)c1c(N)n(CCN2CCCCC2)c2nc3ccccc3nc12 | -4% | 5% | -7% | 5% | . | 32µM*
Nc1cccc2c1Cc1cc([N+](=O)[O-])ccc1-2 | -1% | . | . | . | -2% | 28µM*
CON(C)C(=O)Nc1ccc(Br)c(Cl)c1 | 4% | . | . | . | . | .
Nc1c(C(=O)NCCN2CCOCC2)c2nc3ccccc3nc2n1Cc1ccccc1 | -4% | ? | 6% | 20µM* | -3% | .
Nc1c([N+](=O)[O-])ccc(Oc2ccccc2)c1Cl | -5% | . | . | . | . | .
SMILES | GRP78 ERSR act | MBNL1 CUG block | Mito fusion yeast | A-T KAP1 phos | TCR act | ClpP mod
N=C1c2ccccc2CN1c1cccc([N+](=O)[O-])c1 | 7% | ? | 7% | 0% | 1% | 0%
C[C@]12CC[C@@H]3c4ccc(OC(=O)N(CCCl)CCCl)cc4CC[C@H]3[C@@H]1CC[C@@H]2OP(=O)(O)O | -1% | . | . | . | . | .
O=C(Oc1ccc2cc(Br)ccc2c1)N1CCCCCC1 | . | 8% | 16% | 35µM* | -13%[46.1 µM] | .
Cc1cc(NC(=O)c2cccn(Cc3cccc(Cl)c3)c2=O)no1 | -2% | . | . | . | . | 35µM*
c1ccc(C(c2ccccc2)N2CCN(c3ccc4ccccc4n3)CC2)cc1 | -6% | 5% | -1% | 10% | -3% | 18µM*
C=CCNC(=O)c1c(N)n(Cc2ccco2)c2nc3ccccc3nc12 | -5% | 9% | 11% | 17% | -9% | 16µM*
O=C(NCC(c1cccnc1)N1CCN(c2ccccc2F)CC1)Oc1ccccc1 (stereo unspecified) | -6% | -1% | 0% | . | 0% | 22µM*
CCCCn1c(NS(=O)(=O)c2ccccc2)c(C(=O)OCC)c2nc3ccccc3nc21 | 0% | 5% | 7% | . | -1%[46.1 µM] | 28µM*
COc1ccc(CCNC(=O)c2c(N)n(CCN3CCOCC3)c3nc4ccccc4nc23)cc1 | -14% | 0% | ? | ? | 5% | -18%
CC12CCC(=O)C=C1CCC1C2CCC2(C)C(O)CCC12 (stereo unspecified) | -2% | 1% | 13% | 1% | -2% | -1%
COC(=O)C1=C(c2ccccc2OCc2ccccc2)C[C@@H]2CC[C@H]1N2C(=O)NCc1ccccc1 | -1% | . | ? | 5% | -7% | -3%
COC(=O)C1=C(c2ccccc2OCc2ccccc2)C[C@@H]2CC[C@H]1N2C(=O)NCCc1ccc(F)cc1 | -4% | . | 8.9µM* | -4% | -2% | -3%
Cc1ccc2cc3cc(C(=O)N4CCC5(CC4)OCCO5)oc3nc2c1 | 5% | ? | 0% | -4% | 1% | 14µM*
COc1ccc(N2CCN(C(CNC(=O)Oc3ccccc3)c3cccnc3)CC2)cc1 (stereo unspecified) | -4% | -9% | 0% | -3% | . | 0%
COC(=O)c1ccc(C(=O)OC)c(NC(=O)Oc2ccccc2)c1 | 2% | 16% | 0% | ? | -4%[46.1 µM] | 2.8µM*
CC1=NN(c2ccccc2)C(=O)/C1=C/c1c(O)[nH]c(=S)[nH]c1=O | -3% | 13% | -1% | -13% | -4% | 25µM*
CCN(CC(=O)Nc1ccccc1C(F)(F)F)C(=O)CCSc1ccc(F)cc1 | -3% | . | 3% | -1% | 3% | 13µM*
O=C(c1cccn2c(=O)c3cc(Cl)ccc3nc12)N1CCC2(CC1)OCCO2 | -1% | ? | -10% | . | -13% | 25µM*
O=C1/C(=C/c2ccc(F)cc2)Oc2cc(OC(=O)N3CCOCC3)ccc21 | -2% | -8% | -2% | 1% | -7% | 18µM*

Assay outcomes (PubChem BioAssay)
